# PubChem BioAssay (NCATS)
# Results filed as inconclusive are left out. Active and inactive are the calls of the source. Calls follow the shape of the dose curve; as a rule, active = well fitted inhibition curve with a large enough effect; inconclusive = small, poorly fitted or top-dose-only effect; inactive = no such curve, though single readings can be large or run the other way.
# Target: Rap guanine nucleotide exchange factor 4 (Homo sapiens) (UniProt Q8WZA2)
# Test: Confirmatory qHTS for antagonist of cAMP-regulated guanine nucleotide exchange factor 4 (EPAC2) (AID 1645885); also: nearly all actives have a fitted effect of over 25% in size; also: potency is read from the fitted curve at half-maximal effect; as to activity change, negative = inhibition: % is scaled to controls: 0 for no effect and ±100 for the full control effect
# Details: EPAC2 Rap1B-BODIPY-GDP exchange fluorescence, biochemical; series mostly up to 12.7 µM; activity change, negative = inhibition: at the top concentration
# Chain of Rap guanine nucleotide exchange factor 4 (Homo sapiens) (Q8WZA2 whole entry, looked up): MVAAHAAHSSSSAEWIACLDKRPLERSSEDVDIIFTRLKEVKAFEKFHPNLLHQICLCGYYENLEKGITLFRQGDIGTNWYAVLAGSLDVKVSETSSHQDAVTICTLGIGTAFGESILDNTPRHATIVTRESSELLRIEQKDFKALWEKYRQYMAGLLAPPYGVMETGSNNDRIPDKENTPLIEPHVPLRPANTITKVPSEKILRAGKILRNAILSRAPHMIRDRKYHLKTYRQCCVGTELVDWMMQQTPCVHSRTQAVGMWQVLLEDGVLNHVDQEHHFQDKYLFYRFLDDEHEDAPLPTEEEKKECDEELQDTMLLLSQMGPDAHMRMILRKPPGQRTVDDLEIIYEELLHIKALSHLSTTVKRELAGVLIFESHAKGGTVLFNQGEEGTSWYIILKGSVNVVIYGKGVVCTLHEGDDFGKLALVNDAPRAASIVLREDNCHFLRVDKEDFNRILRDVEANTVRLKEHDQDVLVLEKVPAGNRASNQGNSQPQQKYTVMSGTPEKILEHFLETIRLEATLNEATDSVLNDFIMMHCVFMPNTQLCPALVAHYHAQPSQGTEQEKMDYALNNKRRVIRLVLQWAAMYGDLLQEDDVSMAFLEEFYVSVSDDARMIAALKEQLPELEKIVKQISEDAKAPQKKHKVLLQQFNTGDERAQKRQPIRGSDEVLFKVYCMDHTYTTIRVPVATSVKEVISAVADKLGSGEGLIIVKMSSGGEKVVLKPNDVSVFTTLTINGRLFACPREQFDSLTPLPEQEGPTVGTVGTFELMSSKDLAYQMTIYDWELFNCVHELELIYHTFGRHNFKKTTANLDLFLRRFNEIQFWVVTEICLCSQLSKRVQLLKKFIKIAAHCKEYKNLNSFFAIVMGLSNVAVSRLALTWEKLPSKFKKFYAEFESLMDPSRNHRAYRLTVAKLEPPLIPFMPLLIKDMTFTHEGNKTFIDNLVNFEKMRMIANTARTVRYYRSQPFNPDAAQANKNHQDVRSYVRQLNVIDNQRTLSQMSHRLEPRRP
SMILES,"activity change, negative = inhibition",Potency
O=C(CSc1nnc(-c2cnccn2)n1Cc1ccco1)c1ccc(Cl)cc1,31% [at 114 µM] (inactive),
O=C(O)CC/C(=C/c1cccc(NC(=O)c2ccccc2Cl)c1)c1nc2ccccc2s1,12.3% [at 114 µM] (inactive),
CCc1ccc2occ(CC(=O)Nc3ccc(C)c(C)c3)c2c1,-19.4% (inactive),
CCCc1nc2ccc(C(=O)OC)cn2c1Cc1ccc(C)cc1,-2.23% [at 114 µM] (inactive),
CCCc1ccc2oc(C(=O)NCCc3nc(C(=O)OCC)cs3)c(C)c2c1,-33.9% (inactive),
Cc1ccc(NC(=O)CC2S/C(=N/N=C3\CCCc4ccccc43)NC2=O)cc1 (stereo not given),-15.7% (inactive),
COc1ccc(Cn2c(-c3ccc(C)cc3)nc3c(c(=O)c4ccccc4n3C)c2=O)cc1,-12.1% (inactive),
CCN(CCCNC(=O)c1cc2cc3ccc(OC)cc3nc2s1)c1cccc(C)c1,0.252% (inactive),
Brc1cc2c(cc1CSc1ncccn1)OCO2,-32% (inactive),
CN(CCOc1ccc(Br)cc1)C(=O)CNC(=O)c1ccc2ccccc2c1,-15.8% (inactive),
Cc1ccc(NC(=O)CN2C(=O)S/C(=C\c3cccn3-c3cccc(C(=O)O)c3)C2=O)cc1C,,0.019 µM (active)
CCC(=O)NC(c1ccc(OC)cc1)c1c(O)ccc2ccccc12 (stereo not given),4.32% [at 114 µM] (inactive),
O=C(CSc1ccc2ccccc2c1)Nc1ccc(S(=O)(=O)Nc2nccs2)cc1,3.54% (inactive),
CCC1=Nc2cc(C(=O)NCCCOC)ccc2Sc2ccc(Br)cc21,7.55% (inactive),
CC1CC(C)CN(C(=O)c2ccc3c(c2)N(Cc2ccccc2)CCS3)C1 (stereo not given),0.31% (inactive),
CC(c1nc2ccccc2n1Cc1ccccc1)n1c(-c2cnccn2)nc2ccccc21 (stereo not given),-12.1% [at 114 µM] (inactive),
CN(C)C(=O)c1cccc(-c2cnc3c(NC=O)cc(-c4ccccc4Cl)cn23)c1,-3.18% [at 114 µM] (inactive),
Cc1ccc(C(NC(=O)C2CCN(Cc3ccc(Cl)c(Cl)c3)CC2)c2ccccn2)cc1 (stereo not given),24.6% [at 114 µM] (inactive),
O=C1CSC(c2cccc(Cl)c2Cl)N1c1ccccn1 (stereo not given),-4.72% (inactive),
O=C(/C=C/c1ccco1)Nc1nc(-c2ccccn2)cs1,-9.37% [at 114 µM] (inactive),
Cc1cccc(N(Cc2ccccc2)C(=O)CSC(C)C(=O)Nc2cc(C)on2)c1 (stereo not given),,95.3 µM (active)

# Target: Rap guanine nucleotide exchange factor 3 (Homo sapiens) (UniProt O95398)
# Sequence (O95398 whole entry, looked up): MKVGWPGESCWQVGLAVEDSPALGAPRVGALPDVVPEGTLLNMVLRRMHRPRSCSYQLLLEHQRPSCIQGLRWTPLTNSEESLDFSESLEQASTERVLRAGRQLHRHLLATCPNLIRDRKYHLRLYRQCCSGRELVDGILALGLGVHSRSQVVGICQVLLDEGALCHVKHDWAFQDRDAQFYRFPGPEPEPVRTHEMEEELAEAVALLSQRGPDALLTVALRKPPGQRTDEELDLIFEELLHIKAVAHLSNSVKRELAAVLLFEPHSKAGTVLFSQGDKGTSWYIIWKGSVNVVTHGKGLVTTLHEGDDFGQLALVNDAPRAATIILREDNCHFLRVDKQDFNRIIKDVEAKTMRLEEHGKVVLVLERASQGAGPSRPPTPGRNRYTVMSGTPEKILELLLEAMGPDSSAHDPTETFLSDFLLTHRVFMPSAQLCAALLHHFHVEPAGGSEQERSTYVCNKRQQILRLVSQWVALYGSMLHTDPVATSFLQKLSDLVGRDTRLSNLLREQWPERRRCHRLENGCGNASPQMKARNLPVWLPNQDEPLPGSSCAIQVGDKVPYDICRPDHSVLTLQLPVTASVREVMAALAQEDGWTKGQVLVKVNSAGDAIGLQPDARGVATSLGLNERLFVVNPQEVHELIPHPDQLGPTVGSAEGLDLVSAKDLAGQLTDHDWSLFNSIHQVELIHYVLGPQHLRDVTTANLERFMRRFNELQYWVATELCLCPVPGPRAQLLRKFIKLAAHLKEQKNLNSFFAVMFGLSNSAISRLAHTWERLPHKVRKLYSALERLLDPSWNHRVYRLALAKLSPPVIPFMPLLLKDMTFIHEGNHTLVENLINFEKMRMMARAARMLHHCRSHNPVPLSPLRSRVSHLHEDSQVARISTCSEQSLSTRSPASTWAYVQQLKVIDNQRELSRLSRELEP
# Test: Counterscreen qHTS for antagonist of cAMP-regulated guanine nucleotide exchange factor 3 (EPAC1) (AID 1645888);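 also: fluorescence loss as bound BODIPY-GDP is released from Rap1B; % of control where 0% means no effect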
# Details: Rap1B-BODIPY-GDP nucleotide exchange, fluorescence; series mostly up to 154 µM; activity change, negative = inhibition: at the top concentration
# Method in brief: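 Measured: fluorescence of BODIPY-GDP bound to Rap1B, which falls as exchange proceeds. Conditions include 50 uM competing GDP, 5 and 30 min reads, and a later cAMP challenge for antagonist detection.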
row,SMILES,"activity change, negative = inhibition"
1,COc1ccc(OC)c(CNC(=O)CCCc2cn(C)c3ccccc23)c1,3.05% (inactive)
2,Oc1ccc(NCc2cccc(OCc3ccccc3)c2)cc1,9.16% (inactive)
3,CCc1nc2c(OCCC3CCCCC3)cccn2c1N(C)C(=O)c1ccc(C)cc1,-19.1% (inactive)
4,O=C(Nc1cccc(F)c1)c1ccc(-c2cccnc2)c2ccoc12,19.4% (inactive)
5,O=C(/C=C/c1ccco1)Nc1cccc2cccnc12,21.3% [at 30.8 µM] (inactive)
6,Cc1cccc(C)c1NC(=O)Cn1c(=O)n(Cc2ccc(C(=O)NCc3ccco3)cc2)c(=O)c2sccc21,21% (inactive)
7,CCc1ccccc1OCC(=O)NCC1COc2ccccc2O1 (stereo not given),-29.9% (inactive)
8,Cc1occc1-c1nnc(SCC(=O)c2cc3ccccc3oc2=O)o1,-0.143% [at 30.8 µM] (inactive)
9,Cc1ccc(C(=O)N2CCc3cc(CNC(=O)CSc4ccccc4)ccc32)cc1,19% (inactive)
10,COCCCn1c(=O)/c(=C\c2ccccc2OC(C)C)s/c1=C(/C#N)C(=O)Nc1ccc(C(=O)O)cc1,38.7% [at 30.8 µM] (inactive)
11,N#CCCN(CCC#N)S(=O)(=O)c1ccc(C(=O)Nc2nnc(C3=COCCO3)o2)cc1,17.3% (inactive)
12,COc1ccc(C2C=C(c3ccc(Br)cc3)Nc3nnnn32)c(OC)c1 (stereo not given),10.3% (inactive)
13,Oc1ccc(Cc2ccc(Cl)cc2)c(O)c1,-18.2% [at 30.8 µM] (inactive)
14,N#Cc1c(NC(=O)CSc2ncnc3sccc23)oc(-c2ccco2)c1-c1ccco1,12.7% (inactive)
15,COc1ccccc1[C@]1(C)ON(c2ccccc2C(F)(F)F)C1=O,11.4% (inactive)
16,Cc1cccc(NC(=O)CN2C(=O)N/C(=C\c3ccccc3OCc3ccc(C(=O)O)cc3)C2=O)c1,-0.399% (inactive)
17,O=C1Cc2ccccc2C(=O)N1,11.4% (inactive)
18,COc1ccc(Oc2cn[nH]c2-c2ccc(OC)cc2O)cc1,-4.7% [at 30.8 µM] (inactive)
19,O=C(CSc1nnc(-c2cnccn2)n1Cc1ccco1)c1ccc(Cl)cc1,-15.8% (inactive)
20,O=C(O)CC/C(=C/c1cccc(NC(=O)c2ccccc2Cl)c1)c1nc2ccccc2s1,53.2% (inactive)

row,SMILES,"activity change, negative = inhibition"
1,CCc1ccc2occ(CC(=O)Nc3ccc(C)c(C)c3)c2c1,17.3% (inactive)
2,CCCc1nc2ccc(C(=O)OC)cn2c1Cc1ccc(C)cc1,1.17% (inactive)
3,CCCc1ccc2oc(C(=O)NCCc3nc(C(=O)OCC)cs3)c(C)c2c1,-14.7% [at 30.8 µM] (inactive)
4,Cc1ccc(NC(=O)CC2S/C(=N/N=C3\CCCc4ccccc43)NC2=O)cc1 (stereo not given),-9.99% [at 30.8 µM] (inactive)
5,COc1ccc(Cn2c(-c3ccc(C)cc3)nc3c(c(=O)c4ccccc4n3C)c2=O)cc1,-16.2% [at 30.8 µM] (inactive)
6,CCN(CCCNC(=O)c1cc2cc3ccc(OC)cc3nc2s1)c1cccc(C)c1,10.5% (inactive)
7,Brc1cc2c(cc1CSc1ncccn1)OCO2,-28.4% [at 30.8 µM] (inactive)
8,CN(CCOc1ccc(Br)cc1)C(=O)CNC(=O)c1ccc2ccccc2c1,-17.3% [at 30.8 µM] (inactive)
9,Cc1ccc(NC(=O)CN2C(=O)S/C(=C\c3cccn3-c3cccc(C(=O)O)c3)C2=O)cc1C,-10.4% [at 30.8 µM] (inactive)
10,CCC(=O)NC(c1ccc(OC)cc1)c1c(O)ccc2ccccc12 (stereo not given),5.31% (inactive)
11,O=C(CSc1ccc2ccccc2c1)Nc1ccc(S(=O)(=O)Nc2nccs2)cc1,-0.461% [at 30.8 µM] (inactive)
12,CCC1=Nc2cc(C(=O)NCCCOC)ccc2Sc2ccc(Br)cc21,17.9% (inactive)
13,CC1CC(C)CN(C(=O)c2ccc3c(c2)N(Cc2ccccc2)CCS3)C1 (stereo not given),1.99% [at 30.8 µM] (inactive)
14,CC(c1nc2ccccc2n1Cc1ccccc1)n1c(-c2cnccn2)nc2ccccc21 (stereo not given),5.1% (inactive)
15,CN(C)C(=O)c1cccc(-c2cnc3c(NC=O)cc(-c4ccccc4Cl)cn23)c1,-0.236% (inactive)
16,Cc1ccc(C(NC(=O)C2CCN(Cc3ccc(Cl)c(Cl)c3)CC2)c2ccccn2)cc1 (stereo not given),-10.3% (inactive)
17,O=C1CSC(c2cccc(Cl)c2Cl)N1c1ccccn1 (stereo not given),-6.53% [at 30.8 µM] (inactive)
18,O=C(/C=C/c1ccco1)Nc1nc(-c2ccccn2)cs1,10.4% (inactive)
19,Cc1cccc(N(Cc2ccccc2)C(=O)CSC(C)C(=O)Nc2cc(C)on2)c1 (stereo not given),-5.63% (inactive)
